# In all, about 5,500 compounds went through this assay and about 2,000 (36%) were called active. Inconclusive results (about 18%) are left out. This is one part of the list. A number with no mark means an inactive call. Rule as the data show it: active = normalized growth mostly below about 0.91 (no sharp cut-off); inconclusive = no clear call, values can overlap the other calls; inactive = mostly above about 0.92.
# Assay: chemical genetic growth profiling, strain panel (AID 1159580);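 also: tested at 20 µM; growth read once vehicle control cultures reached saturation at 30 °C; 1 = growth at the plate median or of vehicle wells; lower values mean less growth of the strain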
# Conditions: growth OD
smiles,measurement,setting,value
CC[n+]1c(-c2ccccc2)c2cc(N)ccc2c2ccc(N)cc21,normalized growth,"S. cerevisiae deletion strains, locus YJR075W, strain HOC1, active compounds read low",0.665 (active)
same,normalized growth,"S. cerevisiae deletion strains, locus YKL009W, strain mrt4, active compounds read low",0.867 (active)
same,normalized growth,"S. cerevisiae deletion strains, locus YKL068W, active compounds read low",0.881 (active)
same,normalized growth,"S. cerevisiae deletion strains, locus YKL085W, strain MDH1 (second series), active compounds read low",0.882 (active)
same,normalized growth,"S. cerevisiae deletion strains, locus YKL085W, strain MDH1, active compounds read low",0.882 (active)
same,normalized growth,"S. cerevisiae deletion strains, locus YKL160W, strain elf1, active compounds read low",0.973
same,normalized growth,"S. cerevisiae deletion strains, locus YKL190W, strain CNB1, active compounds read low",0.857 (active)
same,normalized growth,"S. cerevisiae deletion strains, locus YKR001C, strain vps1, active compounds read low",0.929
same,normalized growth,"S. cerevisiae deletion strains, locus YKR026C, strain gcn3, active compounds read low",0.955
same,normalized growth,"S. cerevisiae deletion strains, locus YKR091W, strain srl3, active compounds read low",0.97
same,normalized growth,"S. cerevisiae deletion strains, locus YLL001W, strain dnm1, active compounds read low",0.95
same,normalized growth,"S. cerevisiae deletion strains, locus YLL026W, active compounds read low",0.97
same,normalized growth,"S. cerevisiae deletion strains, locus YLL041C, strain sdh2, active compounds read low",0.972
same,normalized growth,"S. cerevisiae deletion strains, locus YLR027C, strain aat2, active compounds read low",0.979
same,normalized growth,"S. cerevisiae deletion strains, locus YLR039C, strain RIC1, active compounds read low",0.771
same,normalized growth,"S. cerevisiae deletion strains, locus YLR058C, strain SHM2, active compounds read low",0.847 (active)
same,normalized growth,"S. cerevisiae deletion strains, locus YLR102C, strain apc9, active compounds read low",0.942
same,normalized growth,"S. cerevisiae deletion strains, locus YLR113W, strain HOG1, active compounds read low",0.831 (active)
same,normalized growth,"S. cerevisiae deletion strains, locus YLR221C, strain rsa3, active compounds read low",0.936
same,normalized growth,"S. cerevisiae deletion strains, locus YLR258W, strain gsy2, active compounds read low",0.968
same,normalized growth,"S. cerevisiae deletion strains, locus YLR262C, strain YPT6 (second series), active compounds read low",1.01
same,normalized growth,"S. cerevisiae deletion strains, locus YLR262C, strain YPT6, active compounds read low",0.755
same,normalized growth,"S. cerevisiae deletion strains, locus YLR268W, strain sec22, active compounds read low",0.777 (active)
same,normalized growth,"S. cerevisiae deletion strains, locus YLR320W, strain mms22, active compounds read low",0.872 (active)
same,normalized growth,"S. cerevisiae deletion strains, locus YLR330W, strain CHS5, active compounds read low",0.886 (active)
same,normalized growth,"S. cerevisiae deletion strains, locus YLR342W, strain FKS1 (second series), active compounds read low",0.86
same,normalized growth,"S. cerevisiae deletion strains, locus YLR342W, strain FKS1, active compounds read low",0.987
same,normalized growth,"S. cerevisiae deletion strains, locus YLR357W, strain rsc2, active compounds read low",1.04
same,normalized growth,"S. cerevisiae deletion strains, locus YLR370C, strain arc18, active compounds read low",0.955
same,normalized growth,"S. cerevisiae deletion strains, locus YLR371W, strain rom2, active compounds read low",0.917
same,normalized growth,"S. cerevisiae deletion strains, locus YLR384C, strain iki3, active compounds read low",0.966
same,normalized growth,"S. cerevisiae deletion strains, locus YLR418C, strain cdc73, active compounds read low",0.881
same,normalized growth,"S. cerevisiae deletion strains, locus YML016C, strain PPZ1, active compounds read low",0.885 (active)
same,normalized growth,"S. cerevisiae deletion strains, locus YML032C, strain rad52, active compounds read low",0.425 (active)
same,normalized growth,"S. cerevisiae deletion strains, locus YML120C, strain ndi1, active compounds read low",0.96
same,normalized growth,"S. cerevisiae deletion strains, locus YML124C, strain tub3, active compounds read low",0.932 (active)
same,normalized growth,"S. cerevisiae deletion strains, locus YMR058W, strain fet3, active compounds read low",0.973
same,normalized growth,"S. cerevisiae deletion strains, locus YMR078C, strain ctf18, active compounds read low",0.814 (active)
same,normalized growth,"S. cerevisiae deletion strains, locus YMR125W, strain sto1, active compounds read low",0.98
same,normalized growth,"S. cerevisiae deletion strains, locus YMR129W, active compounds read low",0.969
same,normalized growth,"S. cerevisiae deletion strains, locus YMR205C, strain PFK2, active compounds read low",0.831 (active)
same,normalized growth,"S. cerevisiae deletion strains, locus YMR223W, strain ubp8, active compounds read low",0.825 (active)
same,normalized growth,"S. cerevisiae deletion strains, locus YMR231W, strain pep5, active compounds read low",0.986
same,normalized growth,"S. cerevisiae deletion strains, locus YMR307W, strain GAS1, active compounds read low",0.714
same,normalized growth,"S. cerevisiae deletion strains, locus YNL067W, strain RPL9B, active compounds read low",0.805 (active)
same,normalized growth,"S. cerevisiae deletion strains, locus YNL071W, strain lat1, active compounds read low",0.868 (active)
same,normalized growth,"S. cerevisiae deletion strains, locus YNL153C, strain GIM3, active compounds read low",0.888
same,normalized growth,"S. cerevisiae deletion strains, locus YNL183C, strain NPR1, active compounds read low",0.878
same,normalized growth,"S. cerevisiae deletion strains, locus YNL209W, strain ssb2, active compounds read low",0.96
same,normalized growth,"S. cerevisiae deletion strains, locus YNL233W, strain BNI4, active compounds read low",0.841 (active)
same,normalized growth,"S. cerevisiae deletion strains, locus YNL248C, strain rpa49, active compounds read low",0.858 (active)
same,normalized growth,"S. cerevisiae deletion strains, locus YNL250W, strain rad50, active compounds read low",0.662 (active)
same,normalized growth,"S. cerevisiae deletion strains, locus YNL271C, strain bni1, active compounds read low",0.909 (active)
same,normalized growth,"S. cerevisiae deletion strains, locus YNL298W, strain CLA4, active compounds read low",0.881 (active)
same,normalized growth,"S. cerevisiae deletion strains, locus YNL307C, strain MCK1, active compounds read low",0.855 (active)
same,normalized growth,"S. cerevisiae deletion strains, locus YNL322C, strain KRE1 (second series), active compounds read low",0.919
same,normalized growth,"S. cerevisiae deletion strains, locus YNR049C, strain mso1, active compounds read low",0.962
same,normalized growth,"S. cerevisiae deletion strains, locus YNR052C, strain pop2, active compounds read low",0.885 (active)
same,normalized growth,"S. cerevisiae deletion strains, locus YOL006C, strain TOP1, active compounds read low",0.64
same,normalized growth,"S. cerevisiae deletion strains, locus YOL012C, strain htz1",0.55
same,normalized growth,"S. cerevisiae deletion strains, locus YOL147C, strain pex11, active compounds read low",0.898 (active)
same,normalized growth,"S. cerevisiae deletion strains, locus YOR001W, strain rrp6, active compounds read low",0.857 (active)
same,normalized growth,"S. cerevisiae deletion strains, locus YOR061W, strain CKA2, active compounds read low",0.876 (active)
same,normalized growth,"S. cerevisiae deletion strains, locus YOR069W, strain VPS5, active compounds read low",0.891 (active)
same,normalized growth,"S. cerevisiae deletion strains, locus YOR070C, strain gyp1, active compounds read low",0.967
same,normalized growth,"S. cerevisiae deletion strains, locus YOR080W, strain dia2, active compounds read low",0.988
same,normalized growth,"S. cerevisiae deletion strains, locus YOR083W, strain WHI5, active compounds read low",0.948
same,normalized growth,"S. cerevisiae deletion strains, locus YOR106W, strain vam3, active compounds read low",0.966
same,normalized growth,"S. cerevisiae deletion strains, locus YOR136W, strain idh2, active compounds read low",0.964
same,normalized growth,"S. cerevisiae deletion strains, locus YOR144C, strain elg1, active compounds read low",0.906 (active)
same,normalized growth,"S. cerevisiae deletion strains, locus YOR184W, strain ser1, active compounds read low",0.73 (active)
same,normalized growth,"S. cerevisiae deletion strains, locus YOR231W, strain MKK1, active compounds read low",0.898
same,normalized growth,"S. cerevisiae deletion strains, locus YOR265W, strain rbl2, active compounds read low",0.974
same,normalized growth,"S. cerevisiae deletion strains, locus YOR270C, strain vph1, active compounds read low",0.856
same,normalized growth,"S. cerevisiae deletion strains, locus YOR290C, strain snf2, active compounds read low",0.937
same,normalized growth,"S. cerevisiae deletion strains, locus YOR316C, strain cot1, active compounds read low",0.933
same,normalized growth,"S. cerevisiae deletion strains, locus YPL051W, strain arl3, active compounds read low",0.989
same,normalized growth,"S. cerevisiae deletion strains, locus YPL055C, strain LGE1, active compounds read low",0.89
same,normalized growth,"S. cerevisiae deletion strains, locus YPL078C, strain atp4, active compounds read low",1.02
same,normalized growth,"S. cerevisiae deletion strains, locus YPL106C, strain sse1, active compounds read low",0.913
same,normalized growth,"S. cerevisiae deletion strains, locus YPL240C, strain hsp82, active compounds read low",0.97
same,normalized growth,"S. cerevisiae deletion strains, locus YPL256C, strain CLN2, active compounds read low",0.855
same,normalized growth,"S. cerevisiae deletion strains, locus YPR119W, strain clb2, active compounds read low",0.925 (active)
same,normalized growth,"S. cerevisiae deletion strains, locus YPR141C, strain kar3, active compounds read low",0.886 (active)
same,normalized growth,"S. cerevisiae deletion strains, locus YPR163C, strain tif3, active compounds read low",0.781 (active)
same,normalized growth,"S. cerevisiae deletion strains, locus YPR167C, strain met16, active compounds read low",0.864 (active)
same,normalized growth,"S. cerevisiae deletion strains, strain wtn01, active compounds read low",0.795 (active)
same,normalized growth,"S. cerevisiae strains, strain wild type, active compounds read low",0.854 (active)
